Assay outcomes as filed in PubChem.
Shiga inhibitor = Shiga toxin inhibition; Vero cells, Shiga toxin protein synthesis inhibition reporter; inhibition, % at 38.7 µM; 290,000 compounds, 9.2% hits; AID 2315; in the data active means inhibition mostly above about 28%, no sharp cut-off; inactive means mostly below about 43%; further: 0% is about no effect
HCV inhibitor = inhibitors of hepatitis C virus infection | Huh7.5.1 HCVcc-Cre infection, luciferase reporter, 44 h | Potency, µM (top dose mostly 41.8 µM), for the others: at the highest dose activity change, negative = inhibition, actives largely listed as inhibitors | 340,000 compounds, 3.4% hits | AID 651820; active means well fitted inhibition curve with a large enough effect; inconclusive means small, poorly fitted or top-dose-only effect, or another doubt; inactive means no such curve, though single readings can be large or run the other way; further: potency means the concentration at half of the fitted maximal effect; on the % scale 0 is the no-effect control and ±100 the full control effect
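Luciferase read-out (15 sec integration) after a 15 min room-temperature substrate step quantifies HCVcc-Cre infection. Cells, 1,000 per well, had compound added 4 h post-plating, then virus at ~0.5 moi, and were cultured 44 h.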
FMDV inh = antivirals against foot and mouth disease virus. FMDV antiviral cell-based qHTS. Potency, µM (titrated, usually from 57.9 µM), for inactives: at the top dose activity change, negative = inhibition, usual class: inhibitors. 410,000 compounds, 1.2% hits; calls by dose curve; tested in HEK293T cells; further: read-out not given here; potency means the concentration at half of the fitted maximal effect; on the % scale 0 is the no-effect control and ±100 the full control effect; nearly all actives have a fitted effect of over 45% in size
LASV entry inh = inhibitors of Lassa virus binding or cell entry | Potency, µM (top dose mostly 37.9 µM), without a hit: top-dose activity change, negative = inhibition, most hits filed as inhibitors | AID 540256 | 300,000 compounds, 1.2% hits | Lassa virus pseudotype entry inhibition, cell reporter; calls by dose curve; tested in HEK293 cells; further: potency means the concentration at half of the fitted maximal effect; on the % scale 0 is the no-effect control and ±100 the full control effect; nearly all actives have a fitted effect of over 50% in size
Marburg entry inh = Marburg virus entry inhibition; Potency, µM (highest dose often 37.8 µM), for the others: at the top dose activity change, negative = inhibition, usual class: inhibitors; Marburg virus pseudotyped entry inhibition, cell reporter; 300,000 compounds, 1.8% hits; AID 540276; calls by dose curve; tested in HEK293 cells; further: potency means the concentration at half of the fitted maximal effect; on the % scale 0 is the no-effect control and ±100 the full control effect
CHX counter = affects cycloheximide protein synthesis inhibition readout, counter-screen | cell reporter, cycloheximide protein synthesis inhibition counterscreen | max response, % | 300,000 compounds, 12% hits; in the data active means max response mostly above about 13%, no sharp cut-off; inactive means mostly below about 14%; further: read at 38.3 µM for the half of the compounds with a filed dose; 0% is about no effect
* = called active by the depositor; ? = inconclusive; . = no result shown; + = active, no number; [ ] = remark or other dose. A selection: hits, their analogues and other compounds. The true share with any hit is near 13%.

SMILES	Shiga inhibitor	HCV inhibitor	FMDV inh	LASV entry inh	Marburg entry inh	CHX counter
COc1ccc(S(=O)(=O)NC(CC(=O)NCc2ccco2)C(C)C)cc1 (stereo not given)	-3	6%	1%	0%	13%	-3
Nc1c(C(=O)c2ccccc2)oc2ccc([N+](=O)[O-])cc12	41*	12%	42%	.	.	26*
CCN(CC)c1ccc2cc(C=O)c(=O)oc2c1	41	-16%	7%	10%	-6%	24*
CC(=O)N1N=C(c2cccs2)CC1c1cccs1 (stereo not given)	12	18%	-10%	0%[46.1 µM]	4%	-3
Nc1nc(COc2ccccc2)cs1	34	2%	54%	12%	16%	14
COc1cc(NC(=O)CCS(=O)(=O)c2nc(-c3cccs3)cc(C(F)(F)F)n2)cc(OC)c1OC	.	.	25µM*	?	?	.
COc1ccc(N(C(C)C(=O)N2CCC(Cc3ccccc3)CC2)S(C)(=O)=O)cc1 (stereo not given)	20	8.9µM*	11µM*	?	?	9
CCOc1ccc(-c2nnc(NC(=O)Cc3cc(OC)c(OC)c(OC)c3)o2)cc1	73*	-5%	22%	.	.	18*
C=CC[C@@H](CC(=O)N(CCO)Cc1ccccc1)C(=O)NC[C@@H](OC(=O)[C@@H](CC=C)CC(=O)OC(C)(C)C)c1ccccc1	.	10µM*	?	.	.	.
Cc1ccc(C(=O)Nc2nccc(C)n2)cc1	.	1%	58%	-15%	-4%	12
CCN(Cc1nc(-c2ccc(OC)cc2)no1)C(=O)c1ccoc1C	10	1%	-5%	1%[46.1 µM]	?	-2
COc1ccc(CCNC(=O)CC(NC(=O)c2ccccc2Cl)c2ccccc2)cc1 (stereo not given)	-8	-2%	-19%	-15%	2%	-3
CCN(Cc1ccccc1OC)CC1CCCN(CCc2cccc(OC)c2)C1 (stereo not given)	0	?	-16%	?	?	2
CCCCOc1ncnc2c1[nH]c1ccc(OC)cc12	77*	?	26%	-26%	?	56*
Cc1ccc(-c2[nH]c3ccccc3c2C(C[N+](=O)[O-])c2ccco2)cc1 (stereo not given)	25	-18%	-29%	?	?	20*
Cc1cc(C(=O)N/N=C2\CCCC(C)C2)n[nH]1 (stereo not given)	47	8%	.	0%	14%	55*
O=C(CCS(=O)(=O)c1ccc(Br)cc1)NC1CCCC1	-11	6%	12%	-5%	1%	-5
COc1ccc(N2CC(C(=O)NCCc3c[nH]c4ccccc34)CC2=O)cc1 (stereo not given)	-11	-18%	10%	.	?	-4
CCOC(=O)c1c(C)c(C(=O)NCCN2CCOCC2)c(C)n1C	14	26%	18%	-4%	-2%	-1
CC(C)Cn1c(N)c(C(=O)CSc2ncccn2)c(=O)n(C)c1=O	.	2%	-17%	14%[46.1 µM]	-21%	.
O=C(Cn1cc(SCc2ccc(Cl)cc2)c2ccccc21)N1CCOCC1	32*	?	14%	-9%[46.1 µM]	?	26*
O=C(NCCC1=CCCCC1)C1CCN(S(=O)(=O)c2cccc(C(F)(F)F)c2)CC1	.	11µM*	?	.	.	.
COCc1ccc(CN2CCC(C(=O)Nc3cccc(-c4cccc(Cl)c4)c3)CC2)o1	-28	10µM*	?	?	?	-3
Cc1cccc2sc(NC(=O)CSc3nc4ccccc4o3)nc12	-14	-27%	-12%	-2%	?	10
Cn1c(=O)c(C(=O)CSc2nnc(Nc3ccccc3)s2)c(N)n(Cc2ccccc2)c1=O	-17	?	-36%	-16%	25%	-5
SMILES	Shiga inhibitor	HCV inhibitor	FMDV inh	LASV entry inh	Marburg entry inh	CHX counter
C/C(=N\OC(=O)c1ccc(F)cc1)c1sc(-c2ccccc2)nc1C	54	19%	35%	9%	?	19*
CC(=O)C1=NN(c2ccccc2)C(c2cccs2)N1c1ccc(N(C)C)cc1 (stereo not given)	15	?	16µM*	21µM*	?	15
CCOc1nc(C)ccc1-c1noc(-c2ccccn2)n1	34	?	3%	19%	?	26*
O=C(Nc1ccc2c(c1)OCCO2)C1CCN(C(=O)c2ccccc2)CC1	106*	7%	12%	6%	1%	21*
O=C(Nc1ccc2c(c1)OCCO2)C(C1CC1)n1c(=O)c(-c2ccccc2)nc2ccccc21 (stereo not given)	.	.	-12%	.	.	.
CCOc1ccccc1C(=O)Nc1ccc(C(=O)c2ccccc2)cc1	49	?	15%	.	.	5
COc1cccc(C(=O)Nc2ccc(S(=O)(=O)NCc3ccco3)cc2)c1	76	25µM*	45%	8%	5%	20
Cc1cccc(C(=O)NCc2nnc(SCC(=O)Nc3nnc(C)s3)n2C)c1	25	6%	-11%	14%[46.1 µM]	5%[46.1 µM]	-2
C=CC[C@@H](CC(=O)N(CCO)Cc1ccccc1)C(=O)N[C@H](COC(=O)[C@@H](CC=C)CC(=O)OC(C)(C)C)c1ccccc1	.	1%	-26%	.	.	.
Cc1cccc(N=Nc2c(N)n[nH]c2N)c1	36	4%	15%	.	.	17*
Cc1cc(NC(=O)c2ccccc2)ncc1NC(=O)c1cccs1	124*	0%	76%	.	.	40*
COc1ccc(C(=O)OCCN2C(=O)c3ccccc3C2=O)cc1OC	.	0%	-10%	.	.	.
CCCCOc1[nH]c2nc(-c3ccco3)n(Cc3ccco3)c(=N)c2c1C#N	6	?	-10%	0%	6%	16*
O=c1c2c([nH]n1-c1ccccc1)CCSC2	3	13%	4%	4%[46.1 µM]	?	1
C[C@H](CO)N1C[C@H](C)[C@@H](CN(C)S(C)(=O)=O)Oc2c(NC(=O)Nc3ccc(C(F)(F)F)cc3)cccc2C1=O	.	1%	-11%	.	.	.
Cc1cccc(C(=O)N2CCC(=O)N(C(COCc3ccc(Cl)cc3)Cc3ccccc3)CC2)c1 (stereo not given)	-18	?	?	10µM*	-4%	-6
NS(=O)(=O)c1ccc(NC(=O)CSc2ccccc2)cc1	41	4%	36%	.	.	20*
COc1ccc(NC(=O)CSCC(=O)N=c2sccn2C)cc1	-3	18%	-2%	.	.	1
Cc1ccc(-c2ccc(CCC(=O)O)n2NC(=O)c2cccs2)cc1	2	16%	9%	17%	?	34*
COc1cc(O)c(C(C)=O)c(OC)c1	.	10%	-25%	.	.	.
Cc1cc2ncn(C(=O)c3c(-c4c(Cl)cccc4Cl)noc3C)c2cc1C	-9	-5%	-27%	1%	0%[46.1 µM]	-3
COc1cccc(NC(=O)c2ccn(C)n2)c1	72*	4%	57%	?	2%	41*
CCCN1C2CCCC1CC(NC(=O)Nc1cccc(C(C)=O)c1)C2 (stereo not given)	-11	2.8µM*	7%	20%	2%	-2
O=C(Nc1c(C(=O)N2CCC(N3CCCCC3)CC2)oc2ccccc12)c1c(F)cccc1F	-2	?	-6%	29%[46.1 µM]	.	-2
O=c1oc(-c2ccc(O)c(O)c2)cc2cc(O)cc(O)c12	.	-23%	31%	.	.	.
COC(=O)c1ccc(N=c2sc(C(=O)OC)cc(=O)n2C)cc1	-3	11%	32µM*	.	.	-2
Cc1ccc(C(=O)Nc2ccc(N3CCN(C(=O)c4ccco4)CC3)cc2)cc1	-4	-3%	-13%	6%	1%[46.1 µM]	9
